Screens: PubChem BioAssay, National Center for Advancing Translational Sciences (NCATS)
D2 PAM-1 = Beta-Arrestin HTS for Positive Allosteric Modulators of the Human D2 Dopamine Receptor: Potentiators | AID 624464, 2012 | potentiation, % (test concentration not listed) | D(2) dopamine receptor (Homo sapiens), P14416 | 360,000 compounds, 0.23% hits | DiscoveRx D2 beta-arrestin cells, luminescence, 90 min; 100% = 57 uM dopamine signal; in the data active = potentiation above about 50%; inconclusive = mostly about 30% to 49%
Target sequence (P14416 whole entry, looked up): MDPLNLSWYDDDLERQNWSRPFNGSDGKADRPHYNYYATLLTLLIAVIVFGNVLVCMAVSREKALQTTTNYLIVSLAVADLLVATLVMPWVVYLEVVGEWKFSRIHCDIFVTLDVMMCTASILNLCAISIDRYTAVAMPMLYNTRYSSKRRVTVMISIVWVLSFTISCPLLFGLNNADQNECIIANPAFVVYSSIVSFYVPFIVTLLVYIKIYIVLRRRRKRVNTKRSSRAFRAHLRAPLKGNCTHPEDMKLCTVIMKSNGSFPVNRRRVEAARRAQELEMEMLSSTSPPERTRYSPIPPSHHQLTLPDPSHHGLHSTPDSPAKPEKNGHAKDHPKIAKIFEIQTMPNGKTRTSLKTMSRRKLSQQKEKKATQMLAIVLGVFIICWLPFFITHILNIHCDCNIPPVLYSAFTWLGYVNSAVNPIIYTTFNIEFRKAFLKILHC
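PathHunter D2 cells, attached overnight at 37 deg C, received compound in DMSO plus dopamine at EC20 (50 nM final) for 90 min at 37 deg C. Beta-arrestin recruitment was read as luminescence after 1 h with detection reagent at ambient temperature.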
D2 ag-1 = HTS Assay for Allosteric Agonists of the Human D2 Dopamine Receptor: Primary Screen for Agonists; HEK293 T-REx D2 cells, calcium flux agonist mode; activation, % at 2 µM; 340,000 compounds, 0.53% hits; AID 485358, 2010; D(2) dopamine receptor (Homo sapiens), P14416;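 active = activation over 3 SD above normal in the single-dose calcium agonist read, cut at about 30% in these data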; note: 0% is about no effect
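Tetracycline-induced HEK293 T-REx cells with force-coupled D2 receptor, plated overnight at 30 C, loaded with no-wash calcium dye. After a 10 s baseline, compound was pin-added and calcium flux read kinetically for 180 s; calcium rises flagged agonists.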
D2 antag = HTS Assay for Allosteric Antagonists of the Human D2 Dopamine Receptor: Primary Screen for Antagonists | D(2) dopamine receptor (Homo sapiens), P14416 | HEK293 TREx D2 cells, calcium flux, dopamine EC80 | AID 485344, 2010 | 340,000 compounds, 2% hits | inhibition, % at 10 µM; in the data active = inhibition above about 30%; inactive = below that, where a call was filed; note: 0% is about no effect
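Antagonism is scored as inhibition of an EC80 dopamine-evoked calcium signal in a force-coupled, tetracycline-inducible HEK293 T-REx D2 line, with compound present 180 s before agonist.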
D2 PAM-2 = HTS Assay for Positive Allosteric Modulators of the Human D2 Dopamine Receptor: Primary Screen for Potentiators; D(2) dopamine receptor (Homo sapiens), P14416; HEK293 T-REx D2, calcium flux, EC20 dopamine potentiation; potentiation, % at 10 µM; 340,000 compounds, 0.34% hits; AID 485347, 2010;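 active = potentiation over 3 SD above the plate norm, cut at about 30% in these data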; note: 0% is about no effect
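Using a no-wash calcium dye in inducible, force-coupled HEK293 Trex cells expressing D2, we tracked fluorescence each second for 180 s after compound, then for 180 s after EC20 dopamine to detect augmented signalling.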
D2 ag-2 = Beta-Arrestin HTS for Positive Allosteric Modulators of the Human D2 Dopamine Receptor: Agonists; D(2) dopamine receptor (Homo sapiens), P14416; DiscoveRx PathHunter D2 beta-arrestin, luminescence, 90 min; 100% = 57 uM dopamine signal; activation, % (test concentration not listed); 360,000 compounds, 0.084% hits; in the data active = activation above about 40%; inconclusive = between about 15% and that limit
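Agonist mode: compounds alone added to overnight-plated D2 PathHunter cells for 90 min at 37 C, with 57 uM final dopamine (EC100) defining full response. Beta-arrestin recruitment detected by chemiluminescent reagent, read after 1 h at ambient temperature.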
* hit, by the source's call; ? = inconclusive; nt = no result shown; ! = repeats disagree. Rows were chosen to be rich in hits. Some 2.4% of all compounds tested hit in one or more screens of this group.

SMILES	D2 PAM-1	D2 ag-1	D2 antag	D2 PAM-2	D2 ag-2
CCOc1ccc(CCNC(=O)COC(=O)c2cc(=O)[nH]c3ccccc23)cc1OCC	0	0	-8	-5	-3
c1ccc(-c2ncc(CSc3nncn3-c3ccccc3)s2)cc1	-20	nt	nt	nt	-4
COc1ccccc1C(C)NCC(=O)NCC(=O)Nc1ccc(F)c(F)c1F (stereo unspecified)	-19	0	-1	-11	0
Oc1ccc(CN2CCc3ccccc3C2)c2cccnc12	-30	-1	65*	-27	-10
Cc1ccc(CNC(=O)C(C)OC(=O)c2ccco2)cc1 (stereo unspecified)	-2	0	6	2	-2
C=C(C)c1cccc(C(C)(C)NC(=O)NC2CCN(Cc3ccccc3)CC2)c1	-26	0	89*	-31	-6
COc1ccc(CC(C)N2CCN(c3ccccc3OC)CC2)cc1OC (stereo unspecified)	-16	22	89*	-25	-2
CC(=O)c1nn(-c2ccc(OC(F)(F)F)cc2)nc1Nc1ccc(Cl)cc1	nt	1	nt	-4	nt
COc1cccc(CN2CCC(Oc3ccc(C(=O)N4CCCCC4)cc3)CC2)c1	-18	0	-9	-2	-3
Cc1ccc(NC(=O)CN(C)C(=O)COc2ccccc2-c2ccccc2)cc1	-16	nt	nt	nt	0
COc1ccc(Oc2coc3cc(OC(=O)c4cccs4)ccc3c2=O)cc1	-4	0	-19	37*	0
COc1ccc(OC)c(NC(=O)CCN2CCN(c3ccccc3F)CC2)c1	1	-1	-12	18	?
Cc1cc(=O)[nH]c(Nc2c(C)n(C)n(-c3ccccc3)c2=O)n1	3	1	23	-5	-2
O=c1c(Cl)nc2cc(Cl)ccc2n1CCNc1ncc(C(F)(F)F)cc1Cl	18	0	1	47*	-2
CCOC(=O)c1csc(NC(=O)CCS(=O)(=O)c2ccc(Cl)cc2)n1	-5	nt	nt	nt	2
CCOC(=O)c1cc(S(=O)(=O)NCc2ccc(Cl)cc2)[nH]n1	nt	-1	nt	0	nt
O=C(CCC(=O)N1CCOc2ccc(Cl)cc21)NCc1ccccc1	-11	0	37*	-23	0
O=C(Nc1cccc(S(=O)(=O)N2CCOCC2)c1)C(c1ccccc1)N1CCCCC1 (stereo unspecified)	-6	nt	nt	nt	-2
CCOC(=O)c1c(NC(=S)NCc2ccccc2)sc2c1CCN(C(=O)OCC)C2	-4	0	18	6	-8
CC(=O)c1ccccc1OCCCCN1CCCCC1	-5	2	58*	-28	-5
COc1ccccc1N1CCN(Cc2nc(N)nc(Nc3ccccc3)n2)CC1	-14	8	34*	-24	0
O=C(CN1CCCCC1)Nc1ccc(S(=O)(=O)N2CCCCCC2)cc1	-12	-1	-10	-5	-2
Cc1cc(=O)oc2cc(NC(=O)C(C)Oc3ccc(F)cc3)ccc12 (stereo unspecified)	-33	0	35*	0	-3
O=[N+]([O-])c1ccccc1-c1ccc(CN2CCN(c3ccccc3)CC2)o1	-18	23	52*	-22	?
CCCCCCc1cc2cc(-c3nnc(-c4cc(OC)c(OC)c(OC)c4)o3)c(=O)oc2cc1O	-10	0	0	7	0
SMILES	D2 PAM-1	D2 ag-1	D2 antag	D2 PAM-2	D2 ag-2
Cc1ccc(OCC(O)Cn2c3ccccc3c3ccccc32)cc1 (stereo unspecified)	-12	0	-7	-2	-3
CN(C)S(=O)(=O)c1cc(NC(=O)Cn2ccsc2=N)ccc1Cl	30	0	-13	-17	0
Fc1ccccc1/C=N/n1cc(-c2ccccc2)[nH]c1=S	-21	0	38*	5	-7
CSC1=NSC2=NC(=O)/C(=C/c3coc4ccccc4c3=O)C(=N)N12	-7	55*	-13	13	1
C=CCN1C2CCCC1CC(NC(=O)Nc1cccc(C(C)=O)c1)C2 (stereo unspecified)	-23	10	33*	-13	-3
COc1ccccc1CNC(=O)c1cc2ccc3ccc(C)[nH]c3c2n1	nt	-1	nt	-1	nt
C=CCOc1ccc(/C=C/C(=O)N2CCCN(S(=O)(=O)c3c(C)noc3C)CC2)cc1	4	0	9	-8	6
Cc1ccc2[nH]c3c(c2c1)CN(C(=O)CN1CCSCC1)CC3	nt	-3	-13	-4	nt
Cc1csc(NC(=O)c2ccc3ccccc3n2)n1	-7	7	10	16	-1
N#C/C(=C/c1ccc(-c2ccc(S(N)(=O)=O)cc2)o1)c1nc2ccccc2s1	25	115*	25	1	11
Cc1ccccc1-c1nc(C#N)c(N2CCCCC2)o1	-7	-1	-4	6	-4
CN(C)CCCNCC(=O)NN(c1ccccc1)c1ccccc1	-6	0	15	-3	-1
CCN(CC)c1ccc(/C=C(/C#N)c2nc3ccc(C)cc3[nH]2)c(OC(C)C)c1	-17	42*	-2	-7	-6
O=S1(=O)CCOC[C@H](c2ccccc2)N1Cc1ccccc1	-5	0	30*	-9	-1
CN1/C(=C\C=C2/SC(=S)NC2=O)C(C)(C)c2ccccc21	-14	41*	16	-8	-11
CC1c2ccccc2SC(CCCN(C)C)c2ccccc21 (stereo unspecified)	-39	6	50*	-27	-2
CCOCCCNc1nc2c(C)cccn2c(=O)c1/C=C1\SC(=S)N(CC(C)C)C1=O	0	5	18	5	-1
COc1ccccc1N1CCN(Cc2c[nH]c3ccccc23)CC1	-20	0	48*	-17	-1
CCOC(=O)C1CCN(c2c(NCCN3CCN(c4ccccc4)CC3)c(=O)c2=O)CC1	-7	37*	-7	-18	-4
Cn1nc(C(C)(C)C)cc1C(=O)NCc1ccc2c(c1)OCO2	-4	1	-18	14	5
CC(C)c1ccc(-c2nc(N3CCCC3)nc3n[nH]c(N)c23)cc1	-6	0	2	44*	-1
CCCCCOc1ccc(Br)cc1/C(C)=N/NC1=NCCN1	-16	0	18	-11	-5
O=C(Nc1ncc(S(=O)(=O)c2ccc([N+](=O)[O-])cc2)s1)c1cccc2ccccc12	62*	26	9	-3	-2
Cc1sc(NC(=O)c2ccco2)c(CN2CCCCC2)c1C	-14	0	3	-1	-3
O=C1C(=O)N(CC2CCCO2)C(c2ccccc2[N+](=O)[O-])/C1=C(/O)c1ccccc1 (stereo unspecified)	-24	-1	-9	-1	-1
COc1ccc(N2CCN(c3ncnc4onc(C)c34)CC2)cc1	nt	1	nt	-10	nt
Cc1oc2c(c1C(=O)N1CCC(C)CC1)C(=O)c1ccccc1C2=O	2	0	0	-12	2
Cc1nc2ccc(NC(=O)c3ccc([N+](=O)[O-])cc3[N+](=O)[O-])cc2s1	52*	0	-3	-9	?
